In PubChem BioAssay AID1347422 (Sanford-Burnham Center for Chemical Genomics, 2020) one finds thermal shift dTm data, which are given here for 69 molecules.

In all, about 1,000 compounds were measured (“thermal shift dTm”: median about 0.19, highest 2% from about 1.7 on). The sample as a whole holds a higher share of the highest values than the screen did. Activity calls are given as the source filed them.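 How the source made its calls: active means mean rise in melting temperature of at least 1 degC over same-plate control wells; inactive means below that, where a call was filed.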

This experiment deals with Sulfhydryl oxidase 1 (Homo sapiens) (UniProt O00391). Nature of the experiment: QSOX1 binders by thermal stabilization, confirmation, QSOX1 inhibitor project, biophysical, protein thermal shift, single concentration (AID 1347422).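 Further: dTm is compound Tm minus mean Tm of DMSO-only wells on that plate.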 Particulars: recombinant hQSOX1 thermal shift, Sypro Orange, at 25 µM, stronger effect = higher value.
Sequence of Sulfhydryl oxidase 1 (Homo sapiens) (O00391 whole entry, looked up): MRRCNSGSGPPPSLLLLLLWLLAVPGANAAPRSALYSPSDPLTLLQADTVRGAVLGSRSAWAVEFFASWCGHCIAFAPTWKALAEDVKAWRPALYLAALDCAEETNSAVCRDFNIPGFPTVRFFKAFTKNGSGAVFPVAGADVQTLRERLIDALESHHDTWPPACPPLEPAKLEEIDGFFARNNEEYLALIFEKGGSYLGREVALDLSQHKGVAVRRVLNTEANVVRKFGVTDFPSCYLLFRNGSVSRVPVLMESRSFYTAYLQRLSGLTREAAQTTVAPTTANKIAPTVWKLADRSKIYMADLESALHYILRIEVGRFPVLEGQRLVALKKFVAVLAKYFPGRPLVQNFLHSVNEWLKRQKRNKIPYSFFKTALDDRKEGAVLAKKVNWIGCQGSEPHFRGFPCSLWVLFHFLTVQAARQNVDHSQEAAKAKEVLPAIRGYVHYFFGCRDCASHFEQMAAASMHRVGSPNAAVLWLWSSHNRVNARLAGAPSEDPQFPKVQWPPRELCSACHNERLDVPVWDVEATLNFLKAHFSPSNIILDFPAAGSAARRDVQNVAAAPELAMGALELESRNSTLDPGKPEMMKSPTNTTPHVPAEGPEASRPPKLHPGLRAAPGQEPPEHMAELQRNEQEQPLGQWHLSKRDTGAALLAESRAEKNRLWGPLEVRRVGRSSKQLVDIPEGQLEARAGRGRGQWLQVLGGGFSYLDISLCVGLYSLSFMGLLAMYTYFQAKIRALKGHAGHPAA
For `Cc1ccc2cccc(OCCCCOc3ccccc3I)c2n1`, the thermal shift dTm was determined as 0.77 °C.
Consider `COc1ccc(C(=O)Nc2nc(-c3cc(OC)ccc3OC)c(C)s2)cc1`, for which the thermal shift dTm was 2.73 °C (active).
The result for `Cc1cc(Br)cc(C)c1NC(=O)/C=C/c1ccco1` reads 0.52 °C.
With `COc1ccc(C(=O)Oc2ccccc2Cl)cc1Br`, the thermal shift dTm is 0.06 °C.
The result for `Cc1oc(-c2ccccc2NS(C)(=O)=O)nc1CN(C)Cc1ccc(OC(F)F)cc1` reads 0.18 °C.
The result for `COc1ccc(C)cc1NC(=O)Nc1ccc(OC(F)F)c(Cl)c1` reads -0.79 °C (inactive); that for `O=C(Nc1ccc(Cl)cn1)c1cccc(NC(=O)c2cccs2)c1`, 0.37 °C; that for `Cc1ccc(Nc2nc(C3CC(CC(C)C)C(=O)O3)cs2)cc1` (centres undefined), -0.09 °C (inactive).
Next, `COc1ccc(CCC(=O)Nc2nc3ccc(S(C)(=O)=O)cc3s2)cc1`: 0.35 °C.
Take `Cc1ccccc1COc1ccc(Br)cc1/C=C1/N=C(c2ccco2)OC1=O`: the thermal shift dTm came to 0.82 °C.
The result for `CCc1sc(NC(=O)Cc2ccc(F)cc2)nc1-c1ccccc1` reads 0.17 °C.
Next, `O=C(/C=C/c1ccco1)NCc1cccc(CNC(=O)/C=C/c2ccco2)c1`: 1.04 °C (active); `O=C(NC1CC(=O)N(Cc2cccc3ccccc23)C1)C(=O)c1ccccc1` (centres undefined): 0.23 °C; `c1cc(NCc2ccc3c(c2)OCO3)cc(-c2nc3ccccc3[nH]2)c1`: 2.39 °C (active).
The result for `COc1ccc(Cl)cc1Nc1nc(-c2ccccn2)cs1` reads 0.1 °C.
Regarding `COc1ccc(NC(=O)Nc2ccc(C)cc2)c(OC)c1`, the thermal shift dTm was found to be 0.2 °C.
The result for `Cc1[nH]nc(-c2ccc(O)c(O)c2O)c1Oc1ccc(F)cc1` reads -5.32 °C (inactive); that for `COc1ccc(-c2nc(-c3cccs3)c(-c3cccs3)[nH]2)cc1`, 0.25 °C.
The result for `Cc1ccc(-c2n[nH]c(-c3ccncc3)n2)cc1` reads 0 °C; that for `CCC(=O)c1ccc(OCC(=O)Nc2ccc(NC(C)=O)cc2)cc1`, -0.03 °C (inactive); that for `Cc1ccc(-n2[nH]c(CSc3nnnn3-c3ccccc3)cc2=O)cc1`, 0.43 °C.
With `COc1ccc(NC(=O)Nc2ccc(C(C)=O)cc2)c(C)c1`, the thermal shift dTm was 2.14 °C (active).
In the case of `Cc1ccc(NC(=O)Nc2ccc3snnc3c2)cc1`, the thermal shift dTm was -0.45 °C (inactive).
Regarding `CCOc1ccc(Nc2nnc(C)s2)cc1`, the thermal shift dTm came out at 0.28 °C.
The result for `COc1ccc(C(=O)/C=C/c2cccc(OC)c2)cc1` reads 2.07 °C (active); that for `COc1cccc(NC(=O)Nc2cc(C)ccc2F)c1`, 0 °C; that for `CC(=O)c1sc(Nc2ccc(Oc3ccccc3)cc2)nc1C`, 0.15 °C.
The result for `COc1ccc(NC(=O)c2ccoc2)cc1Cl` reads 0.23 °C; that for `CC(=O)Nc1cccc(NC(=O)COc2ccc(F)cc2Cl)c1`, 0 °C (inactive); that for `Cc1cc(NC(=O)c2ccccn2)ccc1NC(=O)c1cc2ccccc2o1`, 0.19 °C.
Turning to `Cc1ccc(O)c(-c2cc(-c3ccccc3)n[nH]2)c1`, the thermal shift dTm was 0.01 °C.
As for `O=C(Nc1ccccc1C(=O)O)c1cccc(S(=O)(=O)Nc2ccccc2)c1`, the thermal shift dTm was 1.23 °C (active).
Turning to `O=C(Nc1ccc(C(F)(F)F)cc1Cl)c1cc([N+](=O)[O-])[nH]n1`, the thermal shift dTm is 1.73 °C (active).
The result for `Cc1ccc(S(=O)(=O)Nc2ccc(C(=O)Nc3ccc4c(c3)OCO4)cc2)cc1` reads 1.03 °C (active); that for `COc1ccc(-c2csc(NC(=O)c3ccc(Cl)s3)n2)cc1`, 0.05 °C; that for `CCOc1ccc(NC(=O)Nc2cc(F)ccc2C)cc1`, 2.14 °C (active).
The result for `C=C(C)COc1ccc(NC(=O)c2cccnc2)cc1` reads 0.13 °C.
Next, `CC(NS(=O)(=O)c1ccc(Cl)cc1)C1C2CC3CC(C2)CC1C3` (centres undefined): 0.05 °C; `CCCC(=O)NC(c1ccccc1OC)c1c(OC(=O)COc2ccccc2)ccc2ccccc12` (centres undefined): -0.13 °C (inactive); `O=C(NC(=S)Nc1cccc(Cl)c1N1CCOCC1)c1cccs1`: -0.04 °C (inactive).
In the case of `CCc1ccc2c(c1)C(OC(C)=O)C(C)(C)C(c1cccc(Br)c1)N2` (centres undefined), the thermal shift dTm was determined as 0.44 °C.
In the case of `CCCN(CC1CC1)C(=O)c1cc(COc2ccc(OC)cc2Cl)on1`, the thermal shift dTm worked out at 0.09 °C.
In the case of `CC(=O)Nc1ccc(C(=O)CSc2ccc3ccccc3n2)cc1`, the thermal shift dTm was 1.22 °C (active).
The result for `C=CCN1C(=O)C(c2c(C)[nH]c3ccccc23)(c2c(C)[nH]c3ccccc23)c2ccccc21` reads 1.05 °C (active).
The result for `COc1cc(CO)cc(Cl)c1OCc1cccc2ccccc12` reads 0.21 °C; that for `O=C(CN(c1ccccc1F)S(=O)(=O)c1ccccc1)Nc1ccc(F)cc1F`, -0.03 °C (inactive).
The result for `CCN(C(=O)Nc1ccc(Cl)cc1)c1nnc(-c2ccccc2)s1` reads 0.16 °C.
In the case of `CC(C)N(Cc1nc(-c2ccc(Cl)cc2)no1)S(=O)(=O)c1ccc(F)cc1`, the thermal shift dTm was found to be 0.02 °C.
Regarding `Cc1ccc(CN2CCC(C(=O)Nc3cccc(-c4ccn[nH]4)c3)CC2)o1`, the thermal shift dTm came out at 0.19 °C.
Regarding `O=C(CCC(=O)OCc1ccc(Br)cc1)Nc1cc(C(F)(F)F)ccc1Cl`, the thermal shift dTm is 0.17 °C.
As for `CCOc1ccccc1C1C(C#N)=C(N)Oc2cc(N(C)C)ccc21` (centres undefined), the thermal shift dTm is 0.29 °C.
The result for `O=C(c1ccncc1)c1ccc(NC(=O)c2cccs2)cc1` reads 0.05 °C; that for `CN(C(=O)Nc1ccc(F)cc1)c1ccccc1`, -1.43 °C (inactive).
The result for `CCCCC1=NN2C(=N)/C(=C/c3ccc(Cl)cc3Cl)C(=O)N=C2S1` reads 0.11 °C; that for `O=C(NCCC1=CCCCC1)Nc1cccc(F)c1`, 0.19 °C.
Regarding `c1csc(-c2nc(-c3cccs3)c(-c3cccs3)[nH]2)c1`, the thermal shift dTm was found to be 0.06 °C.
With `CCc1cc(-c2n[nH]c(C)c2Oc2ccc(F)cc2)c(O)cc1OC`, the thermal shift dTm turned out to be 0.02 °C.
On to `O=C(Nc1ccc(Cl)cc1)Nc1ccccc1OC(F)F`, for which the thermal shift dTm came out at 0.25 °C.
The result for `O=C(Nc1cccc(NC(=O)c2ccco2)c1)c1cccc(F)c1` reads 1.39 °C (active).
As to `O=S(=O)(NCCSC1CCCCC1)c1ccc(Cl)cc1`, the thermal shift dTm amounted to 0.11 °C.
Next, `Cc1nc(-c2cccc(NC(=O)c3cccc(F)c3)c2)cs1`: 3.41 °C (active).
For `CC(=O)Oc1ccc2cc(-c3ccc(Cl)cc3)c(=O)oc2c1`, the thermal shift dTm was found to be 0.11 °C.
Next, `CCc1c(C(=O)Nc2ccc3[nH]ncc3c2)csc1C`: 0.29 °C.
As for `COc1cc(/C=N/O)cc(Br)c1OCc1ccccc1F`, the thermal shift dTm was 0.16 °C.
Next, `CCNS(=O)(=O)c1ccc(NC(=O)Nc2cc(C)ccc2OC)cc1`: 1.17 °C (active); `CC(=O)Nc1ccc(NC(=O)CCc2nc(-c3ccccc3)no2)cc1`: 0.14 °C; `CC1Oc2ccc(-c3csc(NC(=O)COc4ccc(Cl)cc4)n3)cc2NC1=O` (centres undefined): -0.1 °C (inactive).
In the case of `COc1ccc2nc(NC(=O)c3ccc(C)o3)sc2c1`, the thermal shift dTm was 0.04 °C.
As for `Cc1ccc(NC(=O)Nc2ccc(Br)cc2)nc1`, the thermal shift dTm stood at 0.28 °C.
